PriA SSB inh: K. pneumoniae PriA-SSBct interaction inhibition; AlphaScreen SSBct-PriA binding, biotinylated peptide; inhibition, % at 33 µM; actives 0.6% (n = 430,000); AID 1272365; in the data active means inhibition mostly above about 37%, no sharp cut-off; inactive means mostly below about 20%;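 further: plate controls were negative control peptide for no effect and reference peptide for full effect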
Mtb UGM inh: inhibitors of M. tuberculosis UDP-galactopyranose mutase | AID 504406 | inhibition, % at 10 µM | P9WIQ1 | purified UGM, fluorescence polarization probe displacement | actives 0.06% (n = 320,000); in the data active means inhibition above about 10%, passing the limit was not always enough
Mtb bLac sens: beta-lactam sensitization of Mtb H37Rv. M. tuberculosis H37Rv growth with meropenem, percent inhibition. inhibition, % at 25 µM. actives 0.27% (n = 330,000);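 further: growth measured after seven days incubation then overnight dye step; 0% = bacteria only wells and 100% = bacteria with antibiotic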
RecA intein inh: blocks M. tuberculosis RecA intein splicing. P9WHJ3. cell-free RecA intein splicing, fluorescence. inhibition, % (test concentration not listed). actives 0.75% (n = 290,000). AID 2221; in the data active means inhibition above about 30%;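 further: 0% = vehicle wells and 100% = reference inhibitor control wells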
Rv3671c protease: inhibitors of M. tuberculosis serine protease Rv3671c. inhibition, % at 5.96 µM. P9WHR9. actives 0.048% (n = 320,000); in the data active means inhibition above about 38%;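 further: extracellular domain of Rv3671c used as enzyme; 0% = enzyme with DMSO and 100% = no enzyme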
Target sequence (P9WHR9 whole entry, looked up, the tested form may be a part): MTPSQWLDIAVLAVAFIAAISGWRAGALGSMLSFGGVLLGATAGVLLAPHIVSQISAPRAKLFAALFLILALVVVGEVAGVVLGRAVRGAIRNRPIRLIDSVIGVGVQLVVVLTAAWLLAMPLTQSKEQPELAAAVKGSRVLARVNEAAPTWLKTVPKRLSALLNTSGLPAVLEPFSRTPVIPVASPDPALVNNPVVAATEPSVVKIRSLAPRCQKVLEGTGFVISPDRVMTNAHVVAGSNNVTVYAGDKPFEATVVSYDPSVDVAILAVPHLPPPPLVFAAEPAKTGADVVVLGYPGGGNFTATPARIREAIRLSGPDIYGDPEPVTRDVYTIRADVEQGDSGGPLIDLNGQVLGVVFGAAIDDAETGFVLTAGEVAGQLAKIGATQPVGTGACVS
GFP chromophore: counter-screen: blocks GFP chromophore formation; shares compounds with RecA intein inh; cell-free GFP chromophore formation, fluorescence; EC50, µM; actives 83% (n = 2,100); AID 434968
The depositor's hits bear a star; · = no result shown. Most compounds without a hit are left out; they make up all but 1.1% or so of the library. Unless noted, how the calls were made is not given here.

SMILES	PriA SSB inh	Mtb UGM inh	Mtb bLac sens	RecA intein inh	Rv3671c protease	GFP chromophore
CC(C)(C)c1csc(Sc2ccc([N+](=O)[O-])cn2)n1	4	0	39	32*	3	9.2*
CC1Oc2ccccc2OC1C(=O)N(Cc1cnc2ccccn12)c1ccccc1 (stereo unspecified)	22	·	·	·	·	·
COc1ccccc1CN1CCSCC1	4	-1	-1	33*	6	25*
C#CCn1c(-c2ccc(N(C)C)cc2)nc2ccccc21	1	·	·	·	·	·
COC(=O)C1=C(c2ccc(F)cc2OCc2ccccc2)C[C@@H]2CC[C@H]1N2C(=O)NCc1ccc(Br)cc1	-16	3	-5	·	-22	·
Cc1cc(C=O)c(C)n1-c1ccc(Oc2ccc([N+](=O)[O-])cn2)cc1	-10	-4	12	-3	-5	·
CC(C)c1nnc(NC(=O)c2nc(S(=O)(=O)Cc3ccccc3)ncc2Cl)s1	-7	-1	5	79*	-7	>38
COc1cccc2sc(N(CCCN(C)C)C(=O)c3ccc(S(=O)(=O)N4CCc5ccccc5C4)cc3)nc12	15	2	4	1	-4	·
COc1cc(C(c2c(C)[nH][nH]c2=O)c2c(C)[nH][nH]c2=O)ccc1OCc1ccc([N+](=O)[O-])cc1	13	-1	0	95*	1	0.35*
O=C(C[C@@H]1Nc2ccccc2NC1=O)Nc1cccc(Cl)c1Cl	7	·	·	·	·	·
O=C1c2ccccc2-c2onc3ccc(N4CCCC4)c1c23	66	·	·	55*	·	24*
Cc1noc2ncnc(Sc3ccccc3Cl)c12	0	2	100	45*	1	38*
COc1cc(/C=C2\C(=O)N(c3ccc(NC(C)=O)cc3)N=C2c2ccccc2)ccc1O	-3	5	3	83*	-71	>38
Cc1cc(Cl)cc2c(N=Nc3ccccc3C(=O)O)c(O)[nH]c12	0	0	13	2	0	·
CCCN1CCCc2cc(CCNC(=O)C(=O)NC(C)C)ccc21	22	·	·	·	·	·
CCN1C(=O)c2c(C)nc3ccccc3c2C1=O	3	0	-1	47*	4	2.2*
CNC(=O)c1cc(C(=O)c2ccccc2Br)c[nH]1	-7	2	5	1	3	·
CC(=O)Nc1ccccc1NC(=O)C/C(C)=N/NC(=O)C(=O)N1CCCCC1	·	-1	5	85*	-5	10*
O=C(NNC(=O)c1ccc2ccccc2c1O)c1ccccc1Cl	-10	3	-6	35*	-4	>38
CCOC(=O)C1CCN(C(=O)C2COCC(=O)N2Cc2cccs2)CC1 (stereo unspecified)	6	·	·	·	·	·
CCc1nnc(-c2cccc(OCC(=O)N3CCCc4ccccc43)c2)o1	4	·	·	·	·	·
O=[N+]([O-])c1ccc(S(=O)(=O)c2cccc(C(F)(F)F)c2)nc1	1	2	100	50*	6	30*
O=C1c2ccccc2C(=O)c2c1cccc2N1CCCC1	100	1	25	16	-36	·
CCCCCn1c(NC(=O)c2ccco2)c(S(=O)(=O)c2ccc(C)cc2)c2nc3ccccc3nc21	5	1	-5	80*	-19	>38
O=C(CCl)N1CCN(S(=O)(=O)c2ccc3ccccc3c2)CC1	-12	1	99	76*	4	28*
SMILES	PriA SSB inh	Mtb UGM inh	Mtb bLac sens	RecA intein inh	Rv3671c protease	GFP chromophore
FC(F)(F)c1cccc(Sc2nc(-c3ccccc3)nnc2C(F)(F)F)c1	-8	3	99	21	9	·
O=C(NCCc1ccccc1)C(c1cccs1)N(C(=O)CCl)c1ccc(Cl)cc1 (stereo unspecified)	0	0	73	74*	-6	0.51*
N#C/C(=C\c1ccccc1[N+](=O)[O-])C(=O)NCc1ccccc1	-14	-6	0	12	4	·
Oc1[nH]c2ccc(Br)cc2c1N=NC(=S)Nc1ccc(F)cc1	-10	-2	1	20	9	·
CCCN(CCC)Cc1c(C(=O)NN=Cc2ccc(Br)cc2)nnn1-c1nonc1N	6	·	·	·	·	·
O=C(/C=C/c1cccs1)Nc1ccccc1-c1nc2ccccc2s1	-1	·	·	·	·	·
CCOC(=O)N/N=C\c1ccc(OC(=O)c2ccco2)cc1	·	-1	60	34*	4	>38

Compound activity: PubChem BioAssay, several laboratories
